For 35 compounds, outcome results are on record in PubChem BioAssay (EPA / NIEHS).

Inconclusive results are not listed. Active and inactive are the calls of the source. How the source made its calls: active means hit-call score of the fitted dose curve at least 0.9, where 1 is the maximum; inconclusive means response in the unintended direction; inactive means score below 0.9.

Read-out in this assay: ABC Transporter (ABCB1), ABCB1 (gene 5243)
Put plainly: CLD_ABCB1_6hr: CellzDirect (CLD) Gene Expression Assay for ABC Transporter (ABCB1) at 6 hours (AID 2283659).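 Further: hits raise ABCB1 transcript above the DMSO vehicle baseline.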 The method, then: CLD_6hr is a cell-based, multiplexed-readout assay that uses hepatocyte, a human liver primary cell, with measurements taken at 6 hours after chemical dosing in a 96-well plate.CLD_ABCB1_6hr is one of 16 assay component(s) measured or calculated from the CLD_6hr assay. It is designed to make measurements of mRNA induction, a form of inducible reporter, as detected with chemiluminescence signals by Quantitative Nuclease Protection Assay (qNPA) technology.Data from the assay component CLD_ABCB1_6hr was analyzed at the endpoint, CLD_ABCB1_6hr, in the positive analysis fitting direction relative to DMSO as the negative control and baseline of activity. Using a type of inducible reporter, gain-of-signal activity can be used to understand changes in the reporter gene as they relate to the gene ABCB1. Furthermore, this assay endpoint can be referred to as a primary readout. To generalize the intended target to other relatable targets, this assay endpoint is annotated to the transporter intended target family, where subfamily is ABC transporter.
Human hepatocyte cultures were treated daily for two consecutive days with fresh dosing solutions containing appropriate concentrations of the 320 ToxCast chemicals (chemical identities were blinded to CellzDirect and other ToxCast collaborators), vehicle control (0.2% DMSO), and positive control inducers as summarized in Table 1. Due to the large number of treatment groups and chemicals examined, the ToxCast chemicals were divided into two groups (spanning two independent cultures of hepatocytes from separate donor preparations (Hu778: ToxCast plates 1 and 2; Hu776: ToxCast plates 3 and 4). Each preparation of human hepatocyte cultures was treated with respective vehicle control, medium only control, set of six positive controls/reference chemicals for the five hepatic receptor pathways, and a subset of eight of the ToxCast chemicals (indoxacarb, pyrithiobac-sodium, norflurazon, cyhalofop-butyl, methomyl, thiram, acetochlor, and propiconazole). These replicate data, coupled with internal replicates designed within the blinded ToxCast chemical library, provided additional data to evaluate interindividual differences between hepatocyte preparations and their potential impact on chemical profiles.Cell morphology and integrity were evaluated using phase-contrast microscopy as an indicator of hepatocyte cell health (Tyson & Green, 1987). Cultures for each treatment group (i.e., media, vehicle [0.2% DMSO], positive control inducers [multiple concentrations], and the ToxCast chemicals [multiple concentrations]) were observed and cell morphology was assessed relative to vehicle control cultures at each harvest time point (0, 6, 24, or 48 h). […] Images were evaluated at the conclusion of the study to assess changes in cell integrity and account for the effects of chemical exposure on uncharacteristic changes in concentration-dependent gene expression profiles. The results from these determinations of apparent cytotoxicity were annotated (yes/no) alongside the corresponding qNPA data for reference.At the conclusion of each treatment period, hepatocyte cultures (96-well) were washed with 1 volume of HBSS, lysed by addition of 25 ul ArrayPlate lysis buffer (HTG, Tucson, AZ), and 70 ul/well of Denaturation Oil, denatured by incubation at 95C for 10 min, and frozen at approximately -70C until analysis by nuclease protection assay (qNPA) (Roberts et al., 2007). For qNPA analysis, cell lysates were thawed at 50C for approximately 30 min, qNPA probes were added, and samples were incubated at 95C for 10 min to begin the detection process by denaturing the target RNA, dissociating the duplexes and secondary structure hybridization. At the conclusion of the hybridization period, S1 nuclease reagent was added to each sample to digest all nonprotected nucleotides at 50C for 60-90 min. […]
In the case of `CSC(=O)c1cccc2nnsc12`, the call was inactive.

`CCN(CC)C(=O)c1cccc(C)c1`: the call was inactive.

Take `CN(C)C(=O)Nc1ccc(Cl)c(Cl)c1`: the result was inactive.

Take `COCCO`: the call was inactive.

For `CC(C)(c1ccc(O)cc1)c1ccc(O)cc1`, the compound was classed as inactive.

With `c1ccc2[nH]c(-c3cscn3)nc2c1`, the call was inactive.

`CCCCC(CC)CN1C(=O)C2C3C=CC(C3)C2C1=O` (stereo not given): the result was inactive.

In the case of `COC(=O)CSc1cc(N=c2sc(=O)n3n2CCCC3)c(F)cc1Cl`, the compound was classed as inactive.

As for `CCCCOC(=O)[C@@H](C)Oc1ccc(Oc2ccc(C(F)(F)F)cn2)cc1`, the result was inactive.

`CCNc1nc(N)nc(Cl)n1`: the compound was classed as inactive.

For the compound `CCCOC(=O)c1ccc(C(=O)OCCC)nc1`, the result was inactive.

Take `CCCN(CCC)C(=O)SCC`: the compound was called inactive.

For the compound `COC(=O)c1ccc(CNS(C)(=O)=O)cc1S(=O)(=O)NC(=O)Nc1nc(OC)cc(OC)n1`, the result was inactive.

Turning to `COc1nc(C)nc(NC(=O)NS(=O)(=O)c2ccccc2OCCCl)n1`, the result was inactive.

Regarding `CCCCCCC(C)OC(=O)COc1nc(F)c(Cl)c(N)c1Cl` (stereo not given), the call was inactive.

On to `C=CCOC(Cn1ccnc1)c1ccc(Cl)cc1Cl` (stereo not given), for which the compound was classed as inactive.

Take `S=C(S)NCCNC(=S)S.[Mn+2].[S-]C([S-])=NCCN=C([S-])[S-].[Zn+2]`: the result was inactive.

As to `O=C(Nc1ccc([N+](=O)[O-])cc1Cl)c1cc(Cl)ccc1O`, the outcome was inactive.

Take `CCOC(=O)C(C)Oc1ccc(Oc2nc3ccc(Cl)cc3o2)cc1` (stereo not given): the result was inactive.

In the case of `Oc1ccc(C(c2ccc(O)cc2)C(Cl)(Cl)Cl)cc1`, the compound was called inactive.

Regarding `CCC(C)OC(=O)N1CCCCC1CCO` (stereo not given), the outcome was inactive.

On to `CCOC(=O)COc1cc(-n2ncc(C(F)(F)F)c(C)c2=O)c(F)cc1Cl`, for which the result was inactive.

Turning to `CCCN(CCC)c1c([N+](=O)[O-])cc(C(F)(F)F)c(N)c1[N+](=O)[O-]`, the outcome was inactive.

Consider `CCCOC(=O)NCCCN(C)C`, for which the compound was classed as inactive.

Take `CCOC(=O)NCCOc1ccc(Oc2ccccc2)cc1`: the call was inactive.

`COC(=O)c1ccc(I)cc1S(=O)(=O)NC(=O)Nc1nc(C)nc(OC)n1`: the result was inactive.

Turning to `CCCCC(CC)COC(=O)c1ccccc1C(=O)O` (stereo not given), the result was inactive.

Regarding `COC(=O)c1ccccc1C(=O)O`, the outcome was inactive.

For `COc1c(Cl)ccc(Cl)c1C(=O)O`, the outcome was inactive.

Take `N#CSCSc1nc2ccccc2s1`: the call was inactive.

For the compound `CC(C)(C)[C@@H](O)[C@@H](Cc1ccc(Cl)cc1)n1cncn1`, the call was inactive.

In the case of `C#CCOC(=O)[C@@H](C)Oc1ccc(Oc2ncc(Cl)cc2F)cc1`, the outcome was inactive.

As to `CCCCCOC(=O)COc1cc(N2C(=O)C3=C(CCCC3)C2=O)c(F)cc1Cl`, the call was inactive.

For the compound `CCC(O)=C1C(=O)CC(C(=O)O)CC1=O` (stereo not given), the outcome was inactive.

Turning to `CCOC(=O)[C@H](C)Oc1ccc(Oc2nc3ccc(Cl)cc3o2)cc1`, the compound was classed as inactive.
